The values that follow come from PubChem BioAssay AID1508622 (National Center for Advancing Translational Sciences (NCATS), 2021).

Activity calls are given as the source filed them. Where a call stands in place of a potency, no number is given. Calls come from the whole dose curve; as a rule, active = well fitted activation curve with a large enough effect; inconclusive = small, poorly fitted or top-dose-only effect; inactive = no such curve, though single readings can be large or run the other way.
Potency is the fitted concentration of half-maximal effect.

This assay in a line: Confirmatory qHTS for Identification of Small Molecule Activators of Huntingtin-Antisense Promoter Activity. The conditions noted are these: HEK293 HTT-AS promoter firefly luciferase reporter, 24 h; series mostly up to 57.5 µM. From the text:
Assay Provider: Russell L. Margolis M.D.
Department Neurology, Johns Hopkins University School of Medicine, Baltimore, MD
Huntington's Disease (HD) is a neurodegenerative disorder caused by a CAG repeat expansion in exon 1 of huntingtin (HTT). While there are currently no disease-modifying treatments for HD, recent efforts have focused on development of nucleotide-based therapeutics to lower HTT expression. As an alternative to siRNA or oligonucleotide methods, we hypothesized that suppression of HTT expression might be accomplished by small molecules that either (1) directly decrease HTT expression by suppressing HTT promoter activity or (2) indirectly decrease HTT expression by increasing the promoter activity of HTT-AS, the gene antisense to HTT that appears to inhibit expression of HTT.
We developed and employed a high throughput screen for modifiers of HTT and HTT-AS promoter activity using luminescent reporter HEK293 cells; of the 52,041 compounds tested, we identified 898 replicable hits. We used a rigorous stepwise approach to assess compound toxicity and the capacity of the compounds to specifically lower huntingtin protein in 5 different cell lines, including HEK293 cells, HD lymphoblastoid cells, mouse primary neurons, HD iPSCs differentiated into cortical-like neurons, and HD hESCs. We found no compounds which were able to lower huntingtin without lowering cell viability in all assays, though the potential efficacy of a few compounds at non-toxic doses could not be excluded.
SEQUENCE No. (1, 2, 3, etc.); […] (e.g., Cells, Incubation, Reagent, etc.); VALUE and DESCRIPTION.
1; Reagent; 4 uL; 2,500 Hek293 luciferase reporter cells per wells
3; Compound; 23 nL; Control inhibitor / compound library
5; Reagent; 2.5 uL; Firefly Luc reagent; Dual-Glo Luciferase Reporter Assay System (Promega)
6; Time; 10 min; room temperature incubation
7; Detection; Luminescence; FLuc
NOTES (numbers refer to sequence above)
1; High-throughput screening, measuring luminescence from a Hek293 luciferase reporter, was performed in 1,536 well white-walled tissue-culture treated plates. 2,500 cells were plated in 4 uL of Opti-MEM per well using a Multidrop Combi Reagent Dispenser (ThermoFisher).
2; Assay plates were cultured for 24 hours.
3; Control inhibitor (PTC124; final concentration of 50 uM) and compound library (at final concentrations of 460 nM - 57.5 uM) were added to the assay plate using the Kalypsis Pintool Robotic System equipped with 1536 pinheads.
4; Cells were then incubated for 24 hours at 37C prior to luminescence measurements.
5; In all cases, luminescence was measured using the Dual-Glo Luciferase Reporter Assay System (Promega) following the manufacturer's instructions.
6; Room temperature incubation.
7; Luminescence signal was obtained using the PerkinElmer ViewLux plate reader. Results were normalized to vehicle control (0% activity) and zero RLU (-100% activity).
For orientation: qHTS replaces the single test concentration by a dilution series.
Consider `Cc1ccc(-c2[nH]c3ccccc3c2SCCNC(=O)c2ccc(S(=O)(=O)N(C)C)cc2)cc1`, for which the Potency result was “inactive”.
In the case of `Cc1ccc(S(=O)(=O)n2nc(-c3ccccc3)nc2NCc2ccccc2Cl)cc1` it was “inactive”.
Next, `COc1ccc(C(C)n2c(C)c3c(C)nnc(C)c3c2C)cc1` (stereo not given): “inactive”; `COc1ccc(C)cc1NS(=O)(=O)c1ccc(-c2cnc(C3CC3)o2)cc1`: “inactive”; `O=C(Cn1c(=O)oc2cc(S(=O)(=O)N3CCCCC3)ccc21)NCc1ccc(F)cc1`: “inactive”.
For `CN(C)Cc1c(C(=O)NCCOc2ccc(C(=O)NO)cc2)oc2ccccc12`, the Potency is 7.57 µM (active).
With `CCOC(=O)C1CCC(CN(Cc2ccccc2)S(=O)(=O)c2ccc(Cl)cc2)CC1` (stereo not given), the Potency result was “inactive”.
For `COc1ccc([C@@H]2CNC(=O)C2)cc1OC1CCCC1`, the Potency result was “inactive”.
Take `Clc1ccc(N2CCN(c3ncnc4c3nc3n4CCCC3)CC2)cc1`: the Potency entry was “inactive”.
Take `COc1cccc(NC(=O)CN2CCCN(S(=O)(=O)c3ccc(Br)cc3)CC2)c1`: the Potency result was “inactive”.
Take `Cc1ccc(-c2nc(S(=O)(=O)c3ccccc3)c(SCC(=O)NC3CCCCC3)o2)cc1`: the Potency entry is “inactive”.
Regarding `Cc1ccc(C)c(-n2nnc(C(=O)Nc3ccc(Br)cc3)c2C)c1`, the Potency result was “inactive”.
Take `CCS(=O)(=O)c1ncc(Cl)c(C(=O)N(Cc2ccccc2)c2ccc(OC)cc2)n1`: the Potency result was “inactive”.
`Cc1ccc(S(=O)(=O)NCCc2csc(-c3cccc(F)c3)n2)cc1`: the Potency entry was “inactive”.
Regarding `Cc1ccc(-n2ccnc(NCCc3ccc(S(N)(=O)=O)cc3)c2=O)c(C)c1`, the Potency result was “inactive”.
In the case of `Cc1ccc(NC(=O)c2ccc(F)c(S(=O)(=O)NCCc3ccccc3)c2)cc1F` it was “inactive”; in that of `O=C(c1cccs1)N(Cc1cccnc1)c1nc2c(F)cc(F)cc2s1`, “inactive”.
`COc1ccc(CC(=O)Nc2ccc(-c3nc4ccccc4s3)cc2Cl)cc1OC`: the Potency entry was “inactive”.
With `CCCCC(=O)Nc1cccc(-c2nc3ccccc3s2)c1`, the Potency was 3.01 µM (active).
Next, `Cc1nc2cccnc2n1-c1cccc(C(=O)NCc2ccc(OC(C)C)cc2)c1`: “inactive”; `COc1ccc(C(=O)Nc2ccc(-c3cc4ccccc4oc3=O)c(C)c2)cc1Br`: “inactive”.
As to `CCCCN(C)C(=O)C1CCCN(c2ncnc3onc(C)c23)C1` (stereo not given), the Potency entry was “inactive”.
As to `CCCC(=O)c1ccc(OC(=O)c2c(-c3ccccc3Cl)noc2C)cc1`, the Potency result is “inactive”.
Take `CCc1c(C)nc2nncn2c1NCc1ccc(OC)cc1`: the Potency result is “inactive”.
With `COc1ccc(C(=O)CN2CCN(S(=O)(=O)c3ccc(C(C)C)cc3)CC2)cc1`, the Potency result is “inactive”.
`CCN(CCCNC(=O)CSc1cc(=O)n(CC)c2ccccc12)c1ccccc1`: the Potency result is “inactive”.
For `O=C(CCCn1ccc2cc(S(=O)(=O)N3CCCC3)ccc21)NCc1ccc(Cl)cc1`, the Potency entry was “inactive”.
As for `COc1ccc(-n2nc3c(N4CCCC(C(=O)NCCc5ccc(C)cc5)C4)nnc(C)c3c2C)cc1` (stereo not given), the Potency entry is “inactive”.
Consider `O=C(Cn1c(=O)oc2cc(S(=O)(=O)N3CCCCC3)ccc21)NCc1ccc(Cl)cc1`, for which the Potency result was “inactive”.
On to `Cc1ccc(N2C(=O)C(CC(=O)Nc3ccccc3)N(CCC3=CCCCC3)C2=O)cc1` (stereo not given), for which the Potency was 6.75 µM (active).
`Cc1cc(C)c(/C=C/c2onc(C)c2S(=O)(=O)N2CCC(C(=O)NCc3ccco3)CC2)c(C)c1`: the Potency result is “inactive”.
In the case of `COc1ccc(-c2noc(C(C)NC(=O)c3ccco3)n2)cc1` (stereo not given), the Potency entry is “inactive”.
Consider `Cc1ccc(Cl)cc1N1CCN(C(=O)C2CCN(S(=O)(=O)c3ccc4c(c3)oc(=O)n4C)CC2)CC1`, for which the Potency entry is “inactive”.
For `CC(CNC(=O)c1ccc(CSc2nc3ccncc3n2Cc2ccc(F)cc2)cc1)c1ccccc1` (stereo not given), the Potency result was “inactive”.
Consider `CCOc1ccc(-c2nc(CSCC(=O)NCCc3ccccc3)c(C)o2)cc1`, for which the Potency result was “inactive”.
Next, `CCOC(=O)C1CCCN(C(=O)Cn2ncc3c(C)n(Cc4ccc(F)cc4)c(C)c3c2=O)C1` (stereo not given): “inactive”; `COc1ccc(NC(=O)C(=O)c2cc(C)n(-c3ccc(C)cc3)c2C)cc1Cl`: “inactive”; `COc1cc(OC)cc(C(=O)Nc2ccc3c(c2)CCCN3C(=O)c2cccs2)c1`: “inactive”.
`COc1ccccc1N1CCN(C(CNC(=O)C(=O)NCc2cccnc2)c2cccnc2)CC1` (stereo not given): the Potency result is “inactive”.
Take `CCOC(=O)C1CCC(CN(Cc2c(Cl)cccc2Cl)S(=O)(=O)c2ccc(Cl)cc2)CC1` (stereo not given): the Potency result was “inactive”.
